Test results taken from PubChem BioAssay AID720597 (Broad Institute, 2013).
Measured potencies and affinities stand elsewhere. Calls of active or inactive are those of the source.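 How the source made its calls: active means fitted half-maximal dose no more than twice the top valid tested dose, for compounds that lower signal; inconclusive means fit invalid, or curve flat with activity between -70 and -30; inactive means potency past limit, curve flat within ±30, or signal increasing.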

The compounds below were run against NAD-dependent protein deacylase sirtuin-5, mitochondrial (Homo sapiens) (UniProt Q9NXA8) (assay: SIRT5 deacylase inhibitors, dose response, biochemical, fluorescence imaging, cherry-pick, set 6 (AID 720597;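 further: lower AMC signal can also come from blocking the trypsin step; 0% = median of neutral control wells and -100% = median of positive control wells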)). Details: Purified SirT5, succinyl-peptide-AMC/trypsin fluorescence; series mostly up to 15 µM; activity change, negative = inhibition: at the top concentration.
Sequence of NAD-dependent protein deacylase sirtuin-5, mitochondrial (Homo sapiens) (Q9NXA8 whole entry, looked up): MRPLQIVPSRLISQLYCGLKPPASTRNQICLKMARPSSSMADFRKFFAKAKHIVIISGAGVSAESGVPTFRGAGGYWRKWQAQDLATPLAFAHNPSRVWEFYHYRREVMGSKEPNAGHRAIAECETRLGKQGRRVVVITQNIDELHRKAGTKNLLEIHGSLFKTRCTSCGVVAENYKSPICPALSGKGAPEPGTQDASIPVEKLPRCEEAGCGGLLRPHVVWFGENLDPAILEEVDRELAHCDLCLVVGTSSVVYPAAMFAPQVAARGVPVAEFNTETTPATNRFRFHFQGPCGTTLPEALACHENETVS

| Structure (SMILES) | activity change, negative = inhibition |
| --- | --- |
| COc1ccccc1NC(=O)N[C@@H]1CC[C@H](CCNS(=O)(=O)c2ccc(Cl)cc2)O[C@@H]1CO | -15.1% (inactive) |
| C[C@H]1CN([C@@H](C)CO)C(=O)c2cc(NS(=O)(=O)c3ccc(Cl)cc3)ccc2O[C@H]1CN(C)Cc1ccc(Cl)c(Cl)c1 | -3.12% (inactive) |
| C[C@H]1CN([C@@H](C)CO)S(=O)(=O)c2ccc(/C=C/c3ccccc3)cc2O[C@@H]1CN(C)C(=O)NC1CCCC1 | 7.67% (inactive) |
| COCC(=O)NC[C@H]1N[C@H](CO)[C@@H]1c1ccc(C2=CCCCC2)cc1 | 15% (inactive) |
| C[C@H](CO)N1C[C@H](C)[C@@H](CN(C)Cc2ccc(C(F)(F)F)cc2)OCCCC[C@H](C)Oc2ccc(NS(=O)(=O)c3ccc(Cl)cc3)cc2C1=O | -16.8% (inactive) |
| Cc1ccc(S(=O)(=O)Nc2ccc3c(c2)C(=O)N([C@@H](C)CO)C[C@H](C)[C@@H](CN(C)C(=O)Nc2ccc(C(F)(F)F)cc2)OCCCC[C@@H](C)O3)cc1 | 20.9% (inactive) |
| C[C@H]1CN([C@@H](C)CO)S(=O)(=O)c2ccc(C#CC3CC3)cc2O[C@H]1CN(C)C(=O)c1ccccn1 | 0.87% (inactive) |
| Cc1noc(C)c1NC(=O)Nc1cccc2c1O[C@H](CN(C)Cc1ccc(Oc3ccccc3)cc1)[C@H](C)CN([C@H](C)CO)C2=O | -14.9% (inactive) |
| COc1cccc(NC(=O)N(C)C[C@@H]2OCc3cn(nn3)CCCC(=O)N([C@H](C)CO)C[C@H]2C)c1 | -2.5% (inactive) |
| COc1ccc(S(=O)(=O)N(C)C[C@H]2OCCCC[C@H](C)Oc3ccc(NS(=O)(=O)c4ccc(F)cc4)cc3C(=O)N([C@@H](C)CO)C[C@H]2C)cc1 | -27.1% (inactive) |
| COc1ccc(S(=O)(=O)N(C)C[C@H]2Oc3cc(C#CC4CC4)ccc3S(=O)(=O)N([C@@H](C)CO)C[C@@H]2C)cc1 | 11.5% (inactive) |
| COc1ccc(S(=O)(=O)N(C)C[C@H]2OCCCC[C@H](C)Oc3ccc(NS(=O)(=O)c4ccc(F)cc4)cc3C(=O)N([C@@H](C)CO)C[C@@H]2C)cc1 | -23.8% (inactive) |
| COc1ccc(NC(=O)Nc2ccc3c(c2)C(=O)N([C@H](C)CO)C[C@@H](C)[C@@H](CN(C)Cc2ccccc2)OCCCC[C@H](C)O3)cc1 | -10.3% (inactive) |
| CO[C@H]1CN(C)C(=O)c2ccc(NC(C)=O)cc2OC[C@H](C)N(Cc2nccs2)C[C@@H]1C | 12.7% (inactive) |
| CCC(=O)N1CCCCN2[C@H](CO)[C@H](c3ccc(-c4cccc(C#N)c4)cc3)[C@@H]2C1 | -2.5% (inactive) |
| O=C(NCC[C@H]1CC[C@@H](NC(=O)C2CC2)[C@H](CO)O1)c1cc(Cl)cc(Cl)c1 | -4.46% (inactive) |
| Cc1ccc(S(=O)(=O)Nc2ccc3c(c2)C(=O)N([C@@H](C)CO)C[C@H](C)[C@H](CN(C)S(=O)(=O)c2ccccc2)OCCCC[C@@H](C)O3)cc1 | 5.12% (inactive) |
| Cc1ccc(S(=O)(=O)N(C)C[C@H]2Oc3ccc(NC(=O)Cn4cnnn4)cc3CC(=O)N([C@@H](C)CO)C[C@H]2C)cc1 | 6.02% (inactive) |
| O=C(CCN1CCCCC1)N[C@H]1CC[C@H](CC(=O)N2CCC(Cc3ccccc3)CC2)O[C@@H]1CO | -12.6% (inactive) |
| C[C@H](O)C#Cc1ccc2c(c1)O[C@H](CN(C)Cc1ccc(-c3ccccc3)cc1)[C@H](C)CN([C@@H](C)CO)S2(=O)=O | -28.8% (inactive) |

| Structure (SMILES) | activity change, negative = inhibition |
| --- | --- |
| C[C@H]1CN([C@@H](C)CO)C(=O)Cc2cc(NC(=O)Nc3ccc(F)cc3)ccc2O[C@@H]1CN(C)C | -9.38% (inactive) |
| CC(C)CC#Cc1ccc2c(c1)O[C@@H](CN(C)S(=O)(=O)c1cccc(F)c1)[C@@H](C)CN([C@H](C)CO)S2(=O)=O | -21% (inactive) |
| Cc1cccc(-c2ccc([C@@H]3[C@@H](CO)N4CCCCN(S(=O)(=O)c5ccccc5F)C[C@H]34)cc2)c1 | -19.2% (inactive) |
| COc1ccc(S(=O)(=O)Nc2ccc3c(c2)C(=O)N([C@H](C)CO)C[C@@H](C)[C@@H](CN(C)S(=O)(=O)c2ccccc2)OCCCC[C@@H](C)O3)cc1 | -8.5% (inactive) |
| O=C(c1cnccn1)N1CC(=O)N2[C@@H](CO)[C@H](c3ccc(C#CC4CC4)cc3)[C@@H]2C1 | 22.1% (inactive) |
| C[C@@H]1CN([C@@H](C)CO)S(=O)(=O)c2ccc(C#CC3CC3)cc2O[C@@H]1CN(C)Cc1ccccc1F | 7.53% (inactive) |
| C[C@@H]1CN([C@H](C)CO)C(=O)c2cc(NS(=O)(=O)c3ccc(F)cc3)ccc2O[C@@H](C)CCCCO[C@@H]1CN(C)S(=O)(=O)c1ccc(Cl)cc1 | 2.61% (inactive) |
| O=C(NCC[C@H]1CC[C@H](NS(=O)(=O)c2cccc(F)c2)[C@H](CO)O1)C1CCOCC1 | 5.64% (inactive) |
| CCCC(=O)Nc1ccc2c(c1)OC[C@@H](C)N(Cc1ccccc1)C[C@H](C)[C@@H](OC)CN(C)C2=O | -11.1% (inactive) |
| C[C@H]1CN([C@@H](C)CO)C(=O)CCCn2cc(nn2)CO[C@H]1CN(C)Cc1ccccc1 | 9.33% [at 16 µM] (inactive) |
| C[C@@H]1CCCCO[C@@H](CN(C)S(=O)(=O)c2ccc(F)cc2)[C@H](C)CN([C@@H](C)CO)C(=O)c2cc(NC(=O)Nc3ccc4c(c3)OCO4)ccc2O1 | -4.57% (inactive) |
| CS(=O)(=O)N(CC(=O)NC1CCCCC1)c1cccc(F)c1 | -0.763% [at 16 µM] (inactive) |
| COc1ccc(C#Cc2ccc([C@@H]3[C@H]4CN(C(=O)c5cccnc5)CC(=O)N4[C@H]3CO)cc2)cc1 | 4.01% (inactive) |
| COc1ccc(S(=O)(=O)N2CCC3(CC2)CN(C(=O)c2cccnc2)[C@@H](CO)c2c3c3ccc(OC)cc3n2C)cc1 | 12.7% (inactive) |
| COc1ccc(S(=O)(=O)N(C)C[C@@H]2OCCCC[C@@H](C)Oc3ccc(NS(=O)(=O)c4ccc(C)cc4)cc3C(=O)N([C@@H](C)CO)C[C@@H]2C)cc1 | -14.6% (inactive) |
| COc1ccc(NC(=O)N[C@@H]2CC[C@H](CCn3cc(-c4ccc(OC)cc4)nn3)O[C@@H]2CO)cc1 | 33.9% (inactive) |
| CC(C)C#Cc1cnc2c(c1)C(=O)N([C@@H](C)CO)C[C@H](C)[C@H](CN(C)C(=O)c1ccccc1)O2 | -16.9% (inactive) |
| CN(C)CC#Cc1ccc([C@@H]2[C@@H](CO)N3C(=O)CN(C(=O)c4cccc(F)c4)C[C@@H]23)cc1 | -6.67% [at 16 µM] (inactive) |
| CN(C)C(=O)c1cccc(-c2ccc([C@@H]3[C@@H](CO)N4CCCCN(S(C)(=O)=O)C[C@H]34)cc2)c1 | -17.2% (inactive) |
